# NS1 inh: inhibitors of influenza NS1 protein function | actives 0.4% (n = 270,000) | Potency, µM (doses to about 46.1 µM), inactives show at the top dose activity, positive = more growth | AID 2326; calls by dose curve; note: potency is the fitted concentration of half-maximal effect; actives are rising curves; nearly all actives have a fitted effect of over 50% in size
#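 S. cerevisiae expressing influenza A NS1, grown in glucose, washed, then diluted 1:100 into pH 6.0 -URA galactose medium with 23 nl compound. Growth recovery read as OD600; NS1-free strain serves as control.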
# Cycloheximide cs: counter-screen for Shiga toxin inhibitors: cycloheximide protein synthesis inhibition; cell reporter, cycloheximide protein synthesis inhibition counterscreen; max response, %; actives 12% (n = 300,000); in the data active = max response mostly above about 13%, no sharp cut-off; inactive = mostly below about 14%; note: read at 38.3 µM for the half of the compounds with a filed dose; 0% is about no effect
# Shiga toxin inh: inhibitors of Shiga toxin in Vero cells | Vero cells, Shiga toxin protein synthesis inhibition reporter | inhibition, % at 38.7 µM | actives 9.2% (n = 290,000); in the data active = inhibition mostly above about 28%, no sharp cut-off; inactive = mostly below about 43%; note: 0% is about no effect
# LmPK inh: LmPK (Leishmania mexicana) enzyme inhibition; Q27686; purified LmPK, Kinase-Glo ATP luminescence, 1 h; Potency, µM (titrated, usually from 57.5 µM), inactives show top-dose activity change, negative = inhibition, usual class: inhibitors; actives 0.37% (n = 290,000); AID 1721; note: potency is the fitted concentration of half-maximal effect; % is set by controls: 0 for no effect and ±100 for the full control effect
# Target sequence (Q27686 whole entry, looked up): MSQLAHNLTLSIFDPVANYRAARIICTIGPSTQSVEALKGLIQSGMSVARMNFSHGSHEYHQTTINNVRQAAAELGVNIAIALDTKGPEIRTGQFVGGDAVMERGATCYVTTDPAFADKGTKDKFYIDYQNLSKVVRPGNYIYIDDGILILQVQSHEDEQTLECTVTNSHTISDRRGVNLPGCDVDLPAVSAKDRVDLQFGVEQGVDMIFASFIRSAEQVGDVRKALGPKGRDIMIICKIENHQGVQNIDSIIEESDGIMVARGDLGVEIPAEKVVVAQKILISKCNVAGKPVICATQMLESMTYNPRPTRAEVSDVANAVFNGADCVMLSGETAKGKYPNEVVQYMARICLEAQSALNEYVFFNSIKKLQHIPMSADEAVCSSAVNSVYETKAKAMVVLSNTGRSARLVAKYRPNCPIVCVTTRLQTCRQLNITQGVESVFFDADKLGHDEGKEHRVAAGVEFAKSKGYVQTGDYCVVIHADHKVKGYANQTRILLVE
#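 qHTS format; LmPK 0.1 nM; substrates PEP 0.5 mM and ADP 0.1 mM. One-hour room-temperature incubation, then coupled luciferase luminescence; 0.5 nM enzyme wells mark activation.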
# FBPA Giardia inh: Giardia lamblia aldolase inhibition | Potency, µM (titrated, usually from 59.6 µM), without a hit: at the top dose activity, negative = inhibition, hits mostly inhibitors | actives 0.71% (n = 290,000) | A8B2U2 | AID 2451 | purified Giardia FBPA; note: potency is the fitted concentration of half-maximal effect; % is set by controls: 0 for no effect and ±100 for the full control effect; nearly all actives have a fitted effect of over 55% in size
#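 40 nM FBPA preincubated 10 min at RT with compound (up to 57.5 uM final), then substrate plus GAPDH/TPI/NAD/arsenate coupling and diaphorase/resazurin added. Fluorescence read after 20 min at RT, 525/598 nm.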
# The depositor's hits bear a star; ? = inconclusive; · = not tested or not shown; [ ] = dose if it differs, or a comment. Only some compounds are listed: those with a hit (about 14% of all), similar ones and a draw of the others. Unless noted, calls come from the whole dose curve; as a rule, active = well fitted curve in the direction sought with a large enough effect; inconclusive = small, poorly fitted or top-dose-only effect, or another doubt; inactive = no such curve, though single readings can be large; an effect the other way counts as inactive or inconclusive.
SMILES,NS1 inh,Cycloheximide cs,Shiga toxin inh,LmPK inh,FBPA Giardia inh
O=C(Cc1ccc(Cl)cc1)Nc1ccc(-c2nnc(-c3ccco3)o2)cc1,-23.3%,-1.9,14.8,-2.1%,2.4%
COCC1C2CC[C@H]3C(OCc4ccc(F)cc4C(F)(F)F)OC[C@]4(C)[C@H]3C2=C(CN4C(=O)OC(C)(C)C)[C@H](C)C1COC (some centres not stated),·,·,·,·,-7.7%
O=C1CS(=O)(=O)c2ccccc2N1,3.5%,-4.0,-9.7,1.3%,-4.1%
c1cn(-c2ccnc(-c3ccc4c(c3)OCO4)n2)cn1,·,·,·,·,-1.0%
CC(=O)Cc1nsc(NC(=O)c2ccc(COc3ccccc3C)o2)n1,0.0%,-3.9,-5.5,-1.0%,6.3%
CC(C)C(=O)Nc1cccc(-c2nc3ccccc3o2)c1,-15.7%,5.1,10.9,-6.4%,7.7%
CCc1nc2ccc(C(=O)NCCc3ccc(OC)cc3)cc2nc1CC,-9.6%,0.7,28.9,7.5%,·
CCCn1c(N)c(N(CCOC)C(=O)c2cc(C)cc(C)c2)c(=O)[nH]c1=O,-0.9%,-3.1,10.5,8.7%,-3.6%
COc1ccc2c(c1)-c1nc(N)sc1CC2,-44.7%,2.6,9.6,1.6%,?
O=C(Nc1nc2ccccc2[nH]1)C1CCCO1 (configuration not stated),-3.8%,22.9*,40.5,-14.4%,-12.9%
Nc1ccccc1CCCC(=O)O,-1.1%,·,·,·,·
COc1ccc(N2C(=O)C3C(C2=O)C(C(=O)c2ccc(Cl)cc2)N2CCCC32)cc1 (configuration not stated),-7.3%,33.6*,90.3*,8.8%,-25.3%
COc1ccc(-c2nc(CCNC(=O)c3ccco3)cs2)cc1OC,?,8.5,15.9,0.8%,-4.6%
Cc1cc(N)n(-c2ccc3ccccc3c2)n1,23.6%,17.9*,42.6*,-19.3%,0.5%
c1ccc2c(c1)NC(c1ccncc1)n1c-2nc2ccccc21 (configuration not stated),-13.3%,1.2,34.9,-1.2%,-13.5%
NC(=O)c1c(NC(=O)c2ccncc2)sc2c1CCCCCC2,-11.4%,11.6*,25.6,-1.9%,9.1%
CSc1ccccc1OCc1cc(C(=O)N(C)Cc2cc(C)[nH]n2)no1,10.5%,28.5*,62.8,0.3%,·
CCOC(=O)N1CCN(C(=O)c2cc(-c3ccc(OCC)cc3)nc3ccccc23)CC1,-55.4%,37.3*,65.8*,-1.6%,-0.4%
CCc1cc(C(c2ccc(OC)c(OC)c2)N2CCOCC2)c(NC(=O)c2ccccc2)s1 (configuration not stated),16.3%,2.3,-19.0,9.5%,5.7%
Cn1c2ccccc2c2cc(/C=N/NC(=O)c3ccccc3F)ccc21,-37.9%,41.1*,78.7*,-3.1%,-10.7%
CCN(CC)c1ccc(/C=C2\CCC(/C=C(\C#N)C(=O)Nc3ccccc3F)=C2N2CCOCC2)cc1,-0.7%,6.2,-6.0,11.2µM*,-1.4%
CCOc1ccc(CC(=O)N/N=C/c2cccnc2)cc1,-1.4%,-1.6,-6.5,-0.1%,4.7%
COc1cccc(CNC(=O)c2ccncc2)c1,9.3%,-2.3,-16.7,-6.8%,·
O=C1Nc2cc(Cl)c(Cl)cc2N(O)N1c1ccccc1,17.8%,30.2*,20.0,7.5%,2.2%
NCCCC[C@H](NC(=O)[C@H](Cc1c[nH]c2ccccc12)NC(=O)[C@H](CC(=O)O)NC(=O)[C@H](Cc1cnc[nH]1)NC(=O)[C@H](CO)NC(=O)[C@H](Cc1c[nH]c2ccccc12)NC(=O)[C@H](Cc1cnc[nH]1)NC(=O)[C@@H]1CCC(=O)N1)C(=O)N1CCC[C@H]1C(=O)NCC(N)=O,·,4.9,-8.9,·,-8.6%
SMILES,NS1 inh,Cycloheximide cs,Shiga toxin inh,LmPK inh,FBPA Giardia inh
CCCCn1nc2cc(C(=O)NCCc3ccc(C)cc3)ccc2c1OCC,-55.3%,1.4,30.4,2.6%,0.0%
O=S(=O)(Nc1ccc2c(c1)OCO2)c1cccs1,1.3%,2.4,11.3,-1.7%,-20.8%
CC(=O)c1ccc(NC(=O)CSc2nc(=O)cc(N)n2-c2ccccc2)cc1,-0.9%,32.8*,91.1*,2.2%,4.4%
CCn1c(SCC(=O)Nc2ccc(C(C)=O)cc2)nc2ccccc21,11.4%,41.8*,107.1*,-9.7%,-5.5%
Cc1nnc(NC(=O)CSc2nc3ccccc3[nH]2)s1,·,16.0*,9.2,-0.4%,1.1%
Cc1ccc(CC(=O)NCCC(=O)O)cc1,4.3%,-3.0,-9.6,-1.7%,-2.3%
Cc1cc(C(=O)CSc2nnnn2C)c(C)n1-c1cccc(F)c1,-13.6%,40.1*,121.6*,-3.4%,-20.7%
BrC(=C\c1ccccc1)/C=N/Nc1nc2ccccc2[nH]1,-3.5%,75.3*,104.4*,-0.9%,?
COc1ccc(C(=O)n2c(N)nc3ccccc32)cc1OC,-5.3%,24.8*,·,-2.3%,-28.7%
Cc1ccc(S(=O)(=O)N2CCCCC2)cc1NC(=O)C1CCCO1 (configuration not stated),-2.4%,-2.5,-6.1,7.2%,0.9%
COc1ccc(/C=C/C(=O)c2ccc(OC)cc2OC)c(OC)c1,-6.3%,6.6,4.0,2.9%,-5.0%
CCOc1ccc(N/C=C/C(=O)c2ccc(OC)cc2)cc1,8.1%,19.5*,131.9*,3.2%,1.6%
Cc1ccc(S(=O)c2snnc2C)cc1 (configuration not stated),2.1%,-1.9,-6.0,-5.2%,6.2%
COc1ccc(-c2noc(-c3cc4ccccc4oc3=O)n2)cc1,10.9%,4.9,29.8,0.6%,4.3%
CCCC(=O)Nc1ccc(S(=O)(=O)Nc2cc(OC)ncn2)cc1,-2.2%,2.0,11.3,-2.0%,-25.7%
N#Cc1ccccc1CSc1nc2ccsc2c(=O)n1Cc1ccccn1,0.4%,17.6*,-3.4,2.2%,-5.9%
Nc1ccccc1NC1=CC(=O)CC(c2ccccc2)C1 (configuration not stated),·,22.1*,44.7,12.9%,-0.7%
O=C(Nc1nc2c(ccc3ccccc32)s1)c1ccco1,-63.8%,46.9*,101.8*,1.5%,·
Cc1cc(=O)[nH]c(SCc2cn3ccccc3n2)n1,·,5.8,9.7,0.1%,?
CN(C)c1ccc(C=Nc2cnn(C)c2C(N)=O)cc1,-75.4%,39.2*,90.1*,?,-22.7%
COc1ccc(OC[C@@H](CO)OC)cc1,·,·,·,·,-0.9%[12.9 µM]
CCc1ccc(/C=N/NC(=O)c2ccccn2)cc1,-8.4%,11.7,-4.4,12.6µM*,-20.6%
Cc1ccc(C(=O)c2coc3ccc(O)cc23)cc1,-31.1%,33.9*,40.9*,-11.2%,-4.0%
C=CCn1c(SCC(=O)NCc2ccco2)nc2sc3c(c2c1=O)CCCC3,0.1%,-4.5,-5.0,-1.4%,3.0%
